Measured values as given in PubChem BioAssay AID1159580 (chemical genetic matrix, 2015).
Where “and” joins values, the source holds several entries; their conditions need not be identical. Identical values can stand only once. The campaign covered roughly 5,500 compounds. About 2,000 (36%) were called active. Another 18% or so got no clear call; they are omitted. Cut-off read from the data, not from the text of the source: active = normalized growth mostly below about 0.91 (no sharp cut-off); inconclusive = no clear call, values can overlap the other calls; inactive = mostly above about 0.92. Some of the results follow.

Test: chemical genetic growth profiling, strain panel (AID 1159580);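 note: tested at 20 µM; growth read once vehicle control cultures reached saturation at 30 °C; 1 = growth at the plate median or of vehicle wells; lower values mean less growth of the strain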
Settings: S. cerevisiae deletion strains, growth OD

Measured: normalized growth

CCN1C[C@@]2(COC)C3[C@@H](OC)[C@H]4[C@@H]1[C@]3(C(OC)C[C@H]2O)C1C[C@@]2(O)[C@H](OC(=O)c3ccccc3)C1[C@]4(OC(C)=O)[C@@H](O)[C@@H]2OC (stereo partly drawn)
inactive: locus YAL021C, strain ccr4, active compounds read low 1.03 | locus YAL026C, strain drs2, active compounds read low 1.02 | locus YAL030W, strain snc1, active compounds read low 1 | locus YBL061C, strain skt5, active compounds read low 1 | locus YBR009C, strain hhf1, active compounds read low 1.06 | locus YBR021W, strain FUR4, active compounds read low 0.985 | locus YBR023C, strain chs3, active compounds read low 1.01 | locus YBR171W, strain sec66, active compounds read low 1.01 | locus YBR229C, strain ROT2, active compounds read low 1.02 | locus YBR231C, strain swc5, active compounds read low 0.995 | locus YBR279W, strain paf1, active compounds read low 1.02 | locus YCL011C, strain gbp2, active compounds read low 1.02 | locus YCL016C, strain dcc1, active compounds read low 0.999 | locus YCL029C, strain bik1, active compounds read low 1.03 | locus YCL061C, strain MRC1, active compounds read low 1 | locus YCL069W, strain vba3, active compounds read low 1 | locus YCR088W, strain abp1, active compounds read low 1 | locus YDL005C, strain med2, active compounds read low 1.01 | locus YDL035C, strain GPR1, active compounds read low 1.03 | locus YDL040C, strain nat1, active compounds read low 1 | locus YDL074C, strain BRE1, active compounds read low 1.03 | locus YDL101C, strain DUN1, active compounds read low 1.02 | locus YDL185W, strain tfp1, active compounds read low 1.04 | locus YDL192W, strain arf1, active compounds read low 1.03 | locus YDR001C, strain nth1, active compounds read low 1.01 | locus YDR069C, strain doa4, active compounds read low 0.985 | locus YDR101C, strain arx1, active compounds read low 1.03 | locus YDR137W, strain rgp1, active compounds read low 1.02 | locus YDR150W, strain NUM1, active compounds read low 1.02 | locus YDR159W, strain sac3, active compounds read low 0.978 | locus YDR162C, strain NBP2, active compounds read low 1.05 | locus YDR195W, strain ref2 0.97 | locus YDR297W, strain sur2, active compounds read low 1.04 | locus YDR318W, strain mcm21, active compounds read low 1.03 | locus YDR334W, strain swr1, active compounds read low 1.02 | locus YDR335W, strain msn5, active compounds read low 1.01 | locus YDR388W, active compounds read low 1.03 | locus YDR392W, strain spt3, active compounds read low 0.907 | locus YDR502C, strain sam2, active compounds read low 1.03 | locus YEL003W, strain gim4, active compounds read low 1.02 | locus YEL037C, strain rad23, active compounds read low 1.01 | locus YEL061C, strain CIN8 (second series), active compounds read low 1.01 | locus YEL061C, strain CIN8, active compounds read low 1.02 | locus YER015W, strain faa2, active compounds read low 1.01 | locus YER016W, strain bim1, active compounds read low 1 | locus YER110C, active compounds read low 1.04 | locus YER111C, strain swi4, active compounds read low 1.01 | locus YER155C, strain BEM2 (second series), active compounds read low 0.973 | locus YER155C, strain BEM2, active compounds read low 1 | locus YER167W, strain BCK2, active compounds read low 1.03 | locus YFR010W, strain ubp6, active compounds read low 1.01 | locus YGL078C, strain dbp3, active compounds read low 1.03 | locus YGL086W, strain mad1, active compounds read low 1.02 | locus YGL167C, strain pmr1, active compounds read low 0.998 | locus YGL173C, strain kem1, active compounds read low 1.02 | locus YGL227W, strain vid30, active compounds read low 1.01 | locus YGL240W, strain doc1, active compounds read low 0.987 | locus YGL248W, strain PDE1, active compounds read low 1.02 | locus YGL253W, strain hxk2, active compounds read low 1.01 | locus YGR135W, strain pre9, active compounds read low 1.03 | locus YGR252W, strain gcn5, active compounds read low 1.01 | locus YHR013C, strain ard1, active compounds read low 0.995 | locus YHR027C, strain rpn1, active compounds read low 1.01 | locus YHR030C, strain SLT2, active compounds read low 1.02 and 0.957 | locus YHR079C, strain IRE1 (second series), active compounds read low 1.03 | locus YHR079C, strain IRE1, active compounds read low 0.967 | locus YHR094C, strain hxt1, active compounds read low 1.03 | locus YHR129C, strain ARP1, active compounds read low 1.02 | locus YHR142W, strain chs7, active compounds read low 1.03 | locus YHR200W, strain rpn10, active compounds read low 1.04 | locus YIL066C, strain RNR3, active compounds read low 1.04 | locus YIL073C, strain SPO22, active compounds read low 1.13 | locus YIL125W, strain kgd1, active compounds read low 1.03 | locus YIR030C, strain dcg1, active compounds read low 1.03 | locus YJL092W, strain hpr5, active compounds read low 1 | locus YJL095W, strain BCK1 (second series), active compounds read low 1.02 | locus YJL095W, strain BCK1, active compounds read low 1.04 and 1 | locus YJL115W, strain asf1, active compounds read low 1.01 | locus YJL129C, strain trk1, active compounds read low 1.01 | locus YJL134W, strain LCB3, active compounds read low 1.01 | locus YJL154C, strain vps35, active compounds read low 1 | locus YJL164C, strain tpk1, active compounds read low 1.02 | locus YJL166W, strain qcr8, active compounds read low 0.989 | locus YJL168C, strain set2, active compounds read low 1.03 | locus YJL187C, strain SWE1 (second series), active compounds read low 1.04 | locus YJL187C, strain SWE1, active compounds read low 1.03 | locus YJR043C, strain POL32, active compounds read low 1.03 | locus YJR066W, strain TOR1, active compounds read low 0.975 | locus YKL009W, strain mrt4, active compounds read low 1.05 | locus YKL068W, active compounds read low 1.05 | locus YKL085W, strain MDH1 (second series), active compounds read low 1.03 | locus YKL085W, strain MDH1, active compounds read low 1.03 | locus YKL160W, strain elf1, active compounds read low 0.963 | locus YKR001C, strain vps1, active compounds read low 1.01 | locus YKR026C, strain gcn3, active compounds read low 1.01 | locus YKR091W, strain srl3, active compounds read low 1.01 | locus YLL001W, strain dnm1, active compounds read low 0.992 | locus YLL026W, active compounds read low 1 | locus YLL041C, strain sdh2, active compounds read low 1.01 | locus YLR027C, strain aat2, active compounds read low 1 | locus YLR039C, strain RIC1, active compounds read low 1.09 | locus YLR058C, strain SHM2, active compounds read low 1.03 | locus YLR102C, strain apc9, active compounds read low 1.03 | locus YLR113W, strain HOG1, active compounds read low 0.94 | locus YLR221C, strain rsa3, active compounds read low 0.999 | locus YLR258W, strain gsy2, active compounds read low 1.01 | locus YLR262C, strain YPT6 (second series), active compounds read low 0.994 | locus YLR262C, strain YPT6, active compounds read low 1.13 | locus YLR268W, strain sec22, active compounds read low 1.02 | locus YLR320W, strain mms22, active compounds read low 0.991 | locus YLR330W, strain CHS5, active compounds read low 1.02 | locus YLR342W, strain FKS1 (second series), active compounds read low 1.02 | locus YLR342W, strain FKS1, active compounds read low 1.01 | locus YLR357W, strain rsc2, active compounds read low 1.01 | locus YLR370C, strain arc18, active compounds read low 1.02 | locus YLR371W, strain rom2, active compounds read low 1.02 | locus YLR384C, strain iki3, active compounds read low 1.01 | locus YLR418C, strain cdc73, active compounds read low 1.04 | locus YML016C, strain PPZ1, active compounds read low 1.02 | locus YML032C, strain rad52, active compounds read low 1.02 | locus YML120C, strain ndi1, active compounds read low 1.01 | locus YML124C, strain tub3, active compounds read low 1.04 | locus YMR058W, strain fet3, active compounds read low 1.01 | locus YMR078C, strain ctf18, active compounds read low 1.06 | locus YMR125W, strain sto1, active compounds read low 0.973 | locus YMR129W, active compounds read low 1.01 | locus YMR205C, strain PFK2, active compounds read low 0.966 | locus YMR223W, strain ubp8, active compounds read low 1.02 | locus YMR231W, strain pep5, active compounds read low 1.01 | locus YMR307W, strain GAS1, active compounds read low 1.01 | locus YNL067W, strain RPL9B, active compounds read low 1.04 | locus YNL071W, strain lat1, active compounds read low 1 | locus YNL128W, strain TEP1, active compounds read low 1.02 | locus YNL183C, strain NPR1, active compounds read low 0.937 | locus YNL209W, strain ssb2, active compounds read low 1.01 | locus YNL233W, strain BNI4, active compounds read low 1.03 | locus YNL248C, strain rpa49, active compounds read low 0.953 | locus YNL250W, strain rad50, active compounds read low 1.04 | locus YNL271C, strain bni1, active compounds read low 1.04 | locus YNL298W, strain CLA4, active compounds read low 1.05 | locus YNL307C, strain MCK1, active compounds read low 1.05 | locus YNL322C, strain KRE1 (second series), active compounds read low 0.998 | locus YNR049C, strain mso1, active compounds read low 1.01 | locus YNR052C, strain pop2, active compounds read low 1.02 | locus YOL012C, strain htz1 1.37 | locus YOL147C, strain pex11, active compounds read low 1.02 | locus YOR001W, strain rrp6, active compounds read low 1 | locus YOR061W, strain CKA2, active compounds read low 1.02 | locus YOR069W, strain VPS5, active compounds read low 1.01 | locus YOR070C, strain gyp1, active compounds read low 1.01 | locus YOR080W, strain dia2, active compounds read low 0.998 | locus YOR083W, strain WHI5, active compounds read low 0.968 | locus YOR106W, strain vam3, active compounds read low 0.988 | locus YOR136W, strain idh2, active compounds read low 1.04 | locus YOR144C, strain elg1, active compounds read low 1.01 | locus YOR184W, strain ser1, active compounds read low 1.02 | locus YOR231W, strain MKK1, active compounds read low 0.966 | locus YOR265W, strain rbl2, active compounds read low 0.999 | locus YOR270C, strain vph1, active compounds read low 0.981 | locus YOR290C, strain snf2, active compounds read low 1 | locus YOR316C, strain cot1, active compounds read low 1.04 | locus YPL051W, strain arl3, active compounds read low 0.988 | locus YPL055C, strain LGE1, active compounds read low 1.05 | locus YPL078C, strain atp4, active compounds read low 0.958 | locus YPL106C, strain sse1, active compounds read low 1 | locus YPL240C, strain hsp82, active compounds read low 1.01 | locus YPL241C, strain CIN2, active compounds read low 1.02 | locus YPL256C, strain CLN2, active compounds read low 0.986 | locus YPR119W, strain clb2, active compounds read low 1.03 | locus YPR141C, strain kar3, active compounds read low 1.03 | locus YPR163C, strain tif3, active compounds read low 1.01 | locus YPR167C, strain met16, active compounds read low 1.04 | strain wtn01, active compounds read low 1.03
